# Measurements: PubChem BioAssay (NCI)
# Compounds without any hit were thinned out: in the full panel of roughly 79,000, 15% have a hit. Values without a mark were called inactive. Activity calls are given as the source filed them. Cut-off read from the data, not from the text of the source: active = growth inhibition above about 70%; inactive = the rest.
# Columns and labels:
# [1] = NCI Yeast Anticancer Drug Screen. Data for the rad52 strain (AID 147);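 note: 0% = growth of vehicle-treated control cultures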; settings: S. cerevisiae rad52 mutant growth inhibition, stronger effect = higher value
# Summary of the method: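 Screen used a yeast mutant impaired in DNA repair. After compound exposure, growth was measured. Values reflect inhibition compared with vehicle-treated cells.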
# [2] = NCI Yeast Anticancer Drug Screen. Data for the wt1 strain (AID 149);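 note: 0% = growth of vehicle-treated wt1 cultures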; settings: S. cerevisiae wt1 strain (SPY 50644) growth inhibition, stronger effect = higher value
# Summary of the method: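 Compounds are added to wt1 yeast cultures. Growth is then measured. Inhibition is expressed relative to vehicle-treated controls.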
# [3] = NCI Yeast Anticancer Drug Screen. Data for the rad50EPP+ strain (AID 151);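 note: 0% = growth of vehicle-treated control cultures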; settings: S. cerevisiae rad50 mutant strain, stronger effect = higher value
# Summary of the method: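 Exposing the rad50EPP+ strain to each compound, growth was compared with vehicle-only cultures to give inhibition.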
# [4] = NCI Yeast Anticancer Drug Screen. Data for the mgt1 strain (AID 153); settings: S. cerevisiae mgt1 mutant growth inhibition, stronger effect = higher value
# Summary of the method: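 Genetically defined yeast (mgt1) treated with compound; inhibition of growth expressed against vehicle-treated controls.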
# [5] = NCI Yeast Anticancer Drug Screen. Data for the rad50 strain (AID 155);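 note: 0% = growth of vehicle-only cultures of the same strain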; settings: S. cerevisiae rad50 strain growth inhibition, stronger effect = higher value
# Summary of the method: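 Inhibition values express reduced yeast growth in compound-treated cultures relative to vehicle-treated controls.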
# [6] = NCI Yeast Anticancer Drug Screen. Data for the mec2-1 strain (AID 157); settings: S. cerevisiae mec2-1 strain, stronger effect = higher value
# Summary of the method: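 Readout is yeast growth inhibition, normalised to vehicle-treated controls, in the mec2-1 strain exposed to compound.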
# [7] = NCI Yeast Anticancer Drug Screen. Data for the rad14 strain (AID 159);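 note: 0% = growth of vehicle-treated control cultures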; settings: S. cerevisiae rad14 strain growth inhibition, stronger effect = higher value
# Summary of the method: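 A mutant yeast strain defective in DNA damage repair is treated with compound; inhibition of its growth is scored against untreated, vehicle-exposed cultures.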
# [8] = NCI Yeast Anticancer Drug Screen. Data for the sgs1 mgt1 strain (AID 161);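 note: 0% = growth of cultures given vehicle only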; settings: S. cerevisiae sgs1 mgt1 strain, stronger effect = higher value
# Summary of the method: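 Growth of a repair-deficient yeast mutant was monitored after compound treatment and expressed as inhibition relative to vehicle-treated cultures.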
# [9] = NCI Yeast Anticancer Drug Screen. Data for the CLN2oe strain (AID 163);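 note: 0% = growth of vehicle-only control cultures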; settings: S. cerevisiae CLN2oe strain, stronger effect = higher value
# Summary of the method: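 Values reflect how much compound exposure reduced yeast growth, referenced to vehicle-exposed cells. Assay organism is a strain with a defined genetic change affecting cell-cycle control.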
# [10] = NCI Yeast Anticancer Drug Screen. Data for the cln2 rad14 strain (AID 165);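 note: 0% = growth equal to vehicle treated cultures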; settings: S. cerevisiae cln2 rad14 strain, stronger effect = higher value
# Summary of the method: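 Relative to vehicle controls, growth inhibition of compound-treated cln2 rad14 yeast was recorded.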
# [11] = NCI Yeast Anticancer Drug Screen. Data for the bub3 strain (AID 167); settings: S. cerevisiae bub3 mutant strain, stronger effect = higher value
# Summary of the method: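 Steps: expose the mutant yeast strain to compound; grow alongside vehicle-treated cultures; measure growth; express inhibition against the vehicle cultures.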
# [12] = NCI Yeast Anticancer Drug Screen. Data for the wt2 strain (AID 169);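 note: 0% = growth of vehicle-treated yeast cultures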; settings: S. cerevisiae wt2 strain growth inhibition, stronger effect = higher value
# Summary of the method: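 Values express reduction in yeast growth under compound treatment, referenced to vehicle-treated cells.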
# [13] = NCI Yeast Anticancer Drug Screen. Data for the mlh1 strain (AID 171);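 note: 0% = growth of vehicle-treated control cultures of the same strain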; settings: S. cerevisiae mlh1 strain growth inhibition, stronger effect = higher value
# Summary of the method: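 Steps: expose the defined-mutant yeast strain to compound; expose a parallel culture to vehicle; measure growth; express compound effect as inhibition relative to the vehicle culture.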
# [14] = NCI Yeast Anticancer Drug Screen. Data for the sgs1 strain (AID 173);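 note: 0% = growth of vehicle-only control cultures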; settings: S. cerevisiae sgs1 mutant, stronger effect = higher value
# Summary of the method: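 Treat defined-mutant yeast with compound; measure growth; calculate inhibition relative to vehicle-treated cells.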
# [15] = NCI Yeast Anticancer Drug Screen. Data for the mlh1 rad18 strain (AID 175); settings: S. cerevisiae mlh1 rad18 strain growth inhibition, stronger effect = higher value
# Summary of the method: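 Test agents were incubated with a yeast strain of defined genotype (DNA damage repair defect). Inhibition of growth was derived by comparison with vehicle-exposed cultures.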
# [16] = NCI Yeast Anticancer Drug Screen. Data for the rad18 strain (AID 177); settings: S. cerevisiae rad18 mutant growth inhibition, stronger effect = higher value
# Summary of the method: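 A genetically defined yeast mutant impaired in DNA damage repair was treated with test compounds, then its growth was measured against cultures receiving vehicle alone.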
# [17] = at 5.0 µM (retest, dose inferred, filed as 0.5)
# [18] = at 50.0 µM (retest, dose inferred, filed as 5.0)
compound,measurement,setting,value
O=C(O)CCCc1cc(I)c(N(CCCl)CCCl)c(I)c1,growth inhibition,[1]; at 1.2 µM,-18%
same,growth inhibition,[1]; at 3.7 µM,-35%
same,growth inhibition,[1]; at 11.0 µM,-14%
same,growth inhibition,[1]; at 33.0 µM,75% (active)
same,growth inhibition,[1]; at 100.0 µM,96% (active)
same,growth inhibition,[2]; at 1.2 µM,-59%
same,growth inhibition,[2]; at 3.7 µM,-53%
same,growth inhibition,[2]; at 11.0 µM,-59%
same,growth inhibition,[2]; at 33.0 µM,68%
same,growth inhibition,[2]; at 100.0 µM,98% (active)
same,growth inhibition,[3]; at 1.2 µM,-25%
same,growth inhibition,[3]; at 3.7 µM,-15%
same,growth inhibition,[3]; at 11.0 µM,-27%
same,growth inhibition,[3]; at 33.0 µM,-23%
same,growth inhibition,[3]; at 100.0 µM,-33%
same,growth inhibition,[4]; at 1.2 µM,-20%
same,growth inhibition,[4]; at 3.7 µM,-42%
same,growth inhibition,[4]; at 11.0 µM,-42%
same,growth inhibition,[4]; at 33.0 µM,80% (active)
same,growth inhibition,[4]; at 100.0 µM,97% (active)
same,growth inhibition,[5]; at 1.2 µM,-60%
same,growth inhibition,[5]; at 3.7 µM,-55%
same,growth inhibition,[5]; [17],41%
same,growth inhibition,[5]; at 11.0 µM,-35%
same,growth inhibition,[5]; at 33.0 µM,45%
same,growth inhibition,[5]; [18],98% (active)
same,growth inhibition,[5]; at 50.0 µM,37.9%
same,growth inhibition,[5]; at 100.0 µM,94% (active)
same,growth inhibition,[6]; at 1.2 µM,-77%
same,growth inhibition,[6]; at 3.7 µM,-73%
same,growth inhibition,[6]; [17],11%
same,growth inhibition,[6]; at 11.0 µM,-36%
same,growth inhibition,[6]; at 33.0 µM,60%
same,growth inhibition,[6]; [18],99% (active)
same,growth inhibition,[6]; at 50.0 µM,69.1%
same,growth inhibition,[6]; at 100.0 µM,95% (active)
same,growth inhibition,[7]; at 1.2 µM,-59%
same,growth inhibition,[7]; at 3.7 µM,-59%
same,growth inhibition,[7]; at 11.0 µM,-26%
same,growth inhibition,[7]; at 33.0 µM,37%
same,growth inhibition,[7]; at 100.0 µM,95% (active)
same,growth inhibition,[8]; [17],50%
same,growth inhibition,[8]; [18],99% (active)
same,growth inhibition,[8]; at 50.0 µM,46.2%
same,growth inhibition,[9]; at 1.2 µM,-13%
same,growth inhibition,[9]; at 3.7 µM,-23%
same,growth inhibition,[9]; at 11.0 µM,-13%
same,growth inhibition,[9]; at 33.0 µM,87% (active)
same,growth inhibition,[9]; at 100.0 µM,97% (active)
same,growth inhibition,[10]; [17],45%
same,growth inhibition,[10]; [18],98% (active)
same,growth inhibition,[10]; at 50.0 µM,53.5%
same,growth inhibition,[11]; at 1.2 µM,-58%
same,growth inhibition,[11]; at 3.7 µM,-37%
same,growth inhibition,[11]; [17],51%
same,growth inhibition,[11]; at 11.0 µM,-60%
same,growth inhibition,[11]; at 33.0 µM,73% (active)
same,growth inhibition,[11]; [18],97% (active)
same,growth inhibition,[11]; at 50.0 µM,48%
same,growth inhibition,[11]; at 100.0 µM,94% (active)
same,growth inhibition,[12]; at 1.2 µM,-13%
same,growth inhibition,[12]; at 3.7 µM,-14%
same,growth inhibition,[12]; at 11.0 µM,-19%
same,growth inhibition,[12]; at 33.0 µM,91% (active)
same,growth inhibition,[12]; at 100.0 µM,97% (active)
same,growth inhibition,[13]; at 1.2 µM,-50%
same,growth inhibition,[13]; at 3.7 µM,-29%
same,growth inhibition,[13]; at 11.0 µM,-38%
same,growth inhibition,[13]; at 33.0 µM,85% (active)
same,growth inhibition,[13]; at 100.0 µM,95% (active)
same,growth inhibition,[14]; at 1.2 µM,-40%
same,growth inhibition,[14]; at 3.7 µM,-46%
same,growth inhibition,[14]; at 11.0 µM,-24%
same,growth inhibition,[14]; at 33.0 µM,88% (active)
same,growth inhibition,[14]; at 100.0 µM,96% (active)
same,growth inhibition,[15]; [17],25%
same,growth inhibition,[15]; [18],98% (active)
same,growth inhibition,[15]; at 50.0 µM,69.3%
same,growth inhibition,[16]; at 1.2 µM,-63%
same,growth inhibition,[16]; at 3.7 µM,-50%
same,growth inhibition,[16]; at 11.0 µM,-13%
same,growth inhibition,[16]; at 33.0 µM,76% (active)
same,growth inhibition,[16]; at 100.0 µM,93% (active)
